About 11,000 (3.1%) of roughly 360,000 compounds were called active. Roughly 4% stayed inconclusive and do not appear here. This is one part of a sample in which actives are shown more often than they occur. Values without a mark were called inactive. Calls follow the shape of the dose curve; as a rule, active = well fitted inhibition curve with a large enough effect; inconclusive = small, poorly fitted or top-dose-only effect; inactive = no such curve, though single readings can be large or run the other way.
% is scaled to controls: 0 for no effect and ±100 for the full control effect; potency is read from the fitted curve at half-maximal effect.

The target of the experiment is Schistosoma mansoni thioredoxin glutathione reductase (TGR) (UniProt Q962Y6). Briefly: qHTS Assay for the Inhibitors of Schistosoma Mansoni Peroxiredoxins. Also: nearly all actives have a fitted effect of over 60% in size. The note with it: purified TGR, DTNB reduction, TNB absorbance 405 nm; series mostly up to 114 µM; activity change, negative = inhibition: at the top concentration. In a few lines:
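TGR 20 nM + NADPH 100 uM (dispensed conc.), cpd preinc 15 min RT; start with NADPH (500 uM addition) then DTNB (15 mM addition). Kinetic TNB absorbance, 405 nm filter. Four-parameter Hill fit across titration.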
For orientation: Quantitative high-throughput screening tests each substance at several concentrations.
With `COc1ccccc1NC(=O)CSC1=Nc2ccccc2C2=NC(CC(=O)NCc3cccs3)C(=O)N12` (stereo not given), the “activity change, negative = inhibition” value was 3.93%. With `Cc1cc(NC(=O)CN2CCCC(C)C2)n(-c2nc3ccccc3s2)n1` (stereo not given), the Potency was 12.6 µM (active).

On to `CCOC(=O)c1ccccc1NC(=O)c1sc2nc(-c3ccc(F)cc3)cn2c1C`, for which the “activity change, negative = inhibition” value is 1.27%. As to `CC1CCCN(S(=O)(=O)c2ccc(C(=O)Nc3nnc(-c4ccncc4)o3)cc2)C1` (stereo not given), the “activity change, negative = inhibition” value is 11.7%. With `NC(=O)CSc1oc(-c2cccs2)nc1S(=O)(=O)c1ccccc1`, the “activity change, negative = inhibition” value was -20.4%. Regarding `CC(C)c1ccc(C2CC(=O)N3CN(C4CCCCC4)CSC3=C2C#N)cc1` (stereo not given), the Potency was 6.31 µM (active). For the compound `COc1ccccc1CNC(=O)C(Cc1ccccc1)NS(=O)(=O)c1ccc2c(c1)oc(=O)n2C` (stereo not given), the “activity change, negative = inhibition” value is 0.69%.

In the case of `COc1cc(Br)cc(/C=N/c2ncn[nH]2)c1O`, the “activity change, negative = inhibition” value is 5.17%. Take `O=S(=O)(c1ccccc1)c1nc(-c2ccccc2)oc1NCCCN1CCOCC1`: the “activity change, negative = inhibition” value was -7%.

For `Cc1ccccc1C(=O)N(Cc1ccc(N(C)C)cc1)CC1CCCO1` (stereo not given), the “activity change, negative = inhibition” value was -4.37%. Consider `COc1ccc(-c2nc3ccc(C(=O)NCc4ccc(C)cc4)cc3nc2-c2ccc(OC)cc2)cc1`, for which the “activity change, negative = inhibition” value was 7.37%. Regarding `FC(F)(F)c1cc(Nc2nc3ccccc3c3nncn23)ccc1Cl`, the “activity change, negative = inhibition” value was -2.28%. As to `COc1ccc(-c2nc3ccccc3c(=O)n2CCc2ccc(O)cc2)cc1`, the “activity change, negative = inhibition” value is -3.44%.

With `CCCCCCn1nnc2sc(-c3ccccc3)cc2c1=O`, the “activity change, negative = inhibition” value was 0.709%. For the compound `c1ccc(CSc2nnc(-c3ccco3)c(-c3ccco3)n2)cc1`, the Potency was 2.82 µM (active).

`CCc1ccccc1N1CC(c2nc3ccccc3n2CCCCOc2ccccc2)CC1=O` (stereo not given): the “activity change, negative = inhibition” value was 5.87%.

On to `CCOc1ccc(NC(=O)C(=O)NCCc2csc3nc(-c4ccccc4F)nn23)cc1`, for which the “activity change, negative = inhibition” value was -0.856%.

As to `O=C(NCc1ccco1)c1sc2cccc(F)c2c1Cl`, the Potency is 39.8 µM (active). For `O=C1C(=O)N(CC2COc3ccccc3O2)c2ccccc21` (stereo not given), the “activity change, negative = inhibition” value is 5.93%.

As for `Cc1ccc2c(c1)-c1c(cnn1CC(=O)Nc1ccccc1C#N)CO2`, the “activity change, negative = inhibition” value was 2.81%. Consider `COc1ccc(NC(=O)Cn2c(=O)n(Cc3ccc(C(=O)NCc4ccccc4Cl)cc3)c(=O)c3ccccc32)cc1`, for which the “activity change, negative = inhibition” value was 1.76%.

Consider `Fc1cccc(Cl)c1CSc1ccc(-c2ccco2)nn1`, for which the Potency is 17.8 µM (active). As for `CCN1CCN(C(=O)C2CCCN(S(=O)(=O)c3ccc(OC)c(OC)c3)C2)CC1` (stereo not given), the “activity change, negative = inhibition” value was 3.29%.

As for `COC(=O)c1ccc(-c2noc(CN(Cc3ccccn3)CC3CCCO3)n2)cc1` (stereo not given), the “activity change, negative = inhibition” value is 7.28%.

On to `O=C(/C=C/NCc1ccc(F)cc1)c1ccccc1`, for which the “activity change, negative = inhibition” value is 4.49%.

In the case of `COc1ccccc1CCNC(=O)C(=O)NCCC1CCCCN1S(=O)(=O)c1cccs1` (stereo not given), the “activity change, negative = inhibition” value is -13.6%.

`C/C(=N\Nc1ncc(Cl)cc1Cl)c1ccc(S(=O)(=O)NCc2ccco2)cc1`: the “activity change, negative = inhibition” value is -7.19%.

Regarding `O=C(O)CC1=C(Nc2ccccc2)C(=O)N(c2ccccc2)C1c1ccc(Cl)cc1` (stereo not given), the Potency is 39.8 µM (active). For `CCOC(=O)C1(Cc2ccccc2C)CCCN(C(=O)c2ccc(COC)o2)C1` (stereo not given), the Potency was 15.8 µM (active).

In the case of `COc1ccc(CCNC(=O)C(=O)NCC(c2ccco2)S(=O)(=O)c2cccs2)cc1OC` (stereo not given), the Potency was 3.55 µM (active). As to `C=CCOC(=O)C1=C[C@@H](c2ccccc2)C[C@@H](OCc2ccc(CO)cc2)O1`, the “activity change, negative = inhibition” value was -32%. Turning to `O=C(c1cccc(Br)c1)N1CCN(Cc2cc(=O)n3nc(-c4ccccc4)sc3n2)CC1`, the “activity change, negative = inhibition” value was 12.5%. The same measure, in the same setting: in the case of `COc1cccc(CNC(=O)Cn2c(=O)c3cccn3c3ccc(F)cc32)c1OC` it was 6.91%. Take `COc1ccc(S(=O)(=O)Nc2ccc3oc(C)c(C(C)=O)c3c2)cc1`: the “activity change, negative = inhibition” value is -27.8%. On the same count and under the same terms, the result for `COc1cc(OC)c(NC(=O)N2CC3CCCN3c3ccccc32)cc1Cl` (stereo not given) reads -28.7%; that for `Cc1nn(C(C)C(=O)NCCc2ccccc2)c(=O)c2c1sc1ccccc12` (stereo not given), -6.91%. Consider `Cc1cc(NC(=O)CS(=O)(=O)c2cn(C)c3ccccc23)no1`, for which the Potency was 28.2 µM (active). Turning to `CC(C)c1ccc(OCC(=O)N(Cc2ccc(N(C)C)cc2)C2CCS(=O)(=O)C2)cc1` (stereo not given), the “activity change, negative = inhibition” value is 1.54%. With `Cc1ccc(CN2COc3cc(C)c4c(oc(=O)c5ccccc54)c3C2)cc1`, the “activity change, negative = inhibition” value was -6.11%. For the compound `CC(C)Cn1c(CCC(=O)O)ccc1-c1cccs1`, the Potency was 22.4 µM (active). As for `Cc1ccc(CN2CCC(n3nccc3NC(=O)CCCc3ccccc3)CC2)o1`, the “activity change, negative = inhibition” value was -60.4%. With `CCc1ccc(C(=O)CC2(O)C(=O)N(CCc3ccccc3)c3ccc(Br)cc32)cc1` (stereo not given), the “activity change, negative = inhibition” value was 6.62%. For the compound `Cc1cc(C)cc(NS(=O)(=O)c2cc3c(cc2C)NC(=O)CO3)c1`, the “activity change, negative = inhibition” value was 5.3%. For `O=C(Cc1ccc(-c2ccccc2)cc1)NC(c1ccccc1)c1ccccc1`, the “activity change, negative = inhibition” value was 3.82%. Turning to `O=C(NC(=S)Nc1ccc(S(=O)(=O)Nc2ncccn2)cc1)c1cccc(Br)c1`, the Potency is 20 µM (active). As to `COC(=O)c1c(NC(=O)CCCOc2ccccc2)sc2c1CCC(C)C2` (stereo not given), the “activity change, negative = inhibition” value was -12.3%. As for `CC1=C(C)CC(C(=O)NC(C)CCc2ccccc2)C(C(=O)O)C1` (stereo not given), the “activity change, negative = inhibition” value is 4.49%. With `C=CCn1c(SCc2c(C)noc2C)nc2sc3c(c2c1=O)CCC(C)C3` (stereo not given), the “activity change, negative = inhibition” value is 5.66%. With `CC1CCCN(Cc2nc3c(c(=O)n(C)c(=O)n3C)n2CC(=O)c2ccccc2)C1` (stereo not given), the “activity change, negative = inhibition” value was -0.23%.

With `Cc1cc(C)n2nc(C(=O)NC(C)(C)C)nc2n1`, the “activity change, negative = inhibition” value is -8.16%.
